Measured values: PubChem BioAssay (Tox21)
Results filed as inconclusive are left out. A call without a number means that no potency is given here. Calls of active or inactive are those of the source. Unless noted, calls come from the whole dose curve; as a rule, active = well fitted curve in the direction sought with a large enough effect in the repeat runs; inconclusive = weak or mixed curves; inactive = no such curve, though single readings can be large; an effect the other way counts as inactive or inconclusive.

Key:
[1] = qHTS assay for small molecule agonists of the p53 signaling pathway (AID 651631; calls by dose curve; note: nearly all actives have a fitted effect of over 15% in size; note: potency is the fitted concentration of half-maximal effect)
Procedure, shortened: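 Testing took place in human colorectal HCT-116 cells with stable p53RE-driven beta-lactamase. After 16 h of compound exposure at 37 °C, a FRET substrate was added and fluorescence recorded 2 h later.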

[2] = qHTS assay for small molecule agonists of the p53 signaling pathway - cell viability (AID 651633; calls by dose curve; note: nearly all actives have a fitted effect of over 30% in size; note: potency is the fitted concentration of half-maximal effect)
Procedure, shortened: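 p53RE-bla cells, seeded at 4,000 per well and rested 5 h at 37 C/5% CO2, received compounds in DMSO for 16 h at 37 C. CellTiter-Glo was then added, and luminescence was read after 30 min at room temperature to gauge cytotoxicity.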

[3] = qHTS assay for small molecules that induce genotoxicity in human embryonic kidney cells expressing luciferase-tagged ATAD5 - cell viability (AID 651634; calls by dose curve; note: nearly all actives have a fitted effect of over 25% in size)
Procedure, shortened: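 Cytotoxicity counterscreen in HEK293T cells bearing an ATAD5-luciferase reporter: live-cell protease activity measured by CellTiter-Fluor fluorescence after 15.5 hr compound exposure.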

[4] = qHTS assay to test for compound auto fluorescence at 590 nm (red) in HepG2 cells (AID 720674)
Procedure, shortened: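 Rose Bengal sodium served as the red fluorophore standard. HepG2 monolayers (overnight attachment, MEM with 10% FBS) were exposed to test compounds for 1 hr at 37 C and read at Ex 540/Em 590 nm.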

[5] = qHTS assay to test for compound auto fluorescence at 535 nm (green) in HepG2 cells (AID 720675)
[6] = qHTS assay to test for compound auto fluorescence at 460 nm (blue) in HEK293 cells (AID 720678)
Procedure, shortened: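 HEK293, 2,000 cells/well, 10% dialyzed FBS; attach 4-5 hr 37C; pin compound or DMSO; o/n 37C/5% CO2; fluorescence 405/460 nm; triamterene-equivalent units.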

[7] = qHTS assay to test for compound auto fluorescence at 590 nm (red) in HEK293 cells (AID 720679)
Procedure, shortened: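 Intensity at 540nm excitation and 590nm emission is reported as Rose Bengal sodium-equivalent autofluorescence. Measurements followed overnight exposure (37C, 5% CO2) of HEK293 cells, 2,000 per well, to 23 nL compound.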

[8] = qHTS assay to test for compound auto fluorescence at 535 nm (green) in HEK293 cells (AID 720680)
[9] = qHTS assay to test for compound auto fluorescence at 460 nm (blue) in HEK293 cell free culture (AID 720681)
Procedure, shortened: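 Test compounds were pinned into cell-free culture medium (DMEM with 10% FBS) and fluorescence was read directly at Ex/Em 405/460 nm. Signals were expressed as fluorescence equivalents of triamterene, with DMSO vehicle as control.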

[10] = qHTS assay to test for compound auto fluorescence at 535 nm (green) in HEK293 cell free culture (AID 720682)
Procedure, shortened: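 DMEM + 10% FBS, cell-free; cpd or DMSO pinned in; Ex485/Em535 read; output as fluorescein-equivalent signal.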

[11] = qHTS assay to test for compound auto fluorescence at 590 nm (red) in HEK293 cell free culture (AID 720683)
Procedure, shortened: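 Tox21 10K library compounds were pinned into cell-free DMEM with 10% FBS and fluorescence was read at excitation 540 nm. Activity is expressed as Rose Bengal sodium equivalency.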

[12] = qHTS assay to test for compound auto fluorescence at 590 nm (red) in HepG2 cell free culture (AID 720684)
Procedure, shortened: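 Red fluorescence (540 nm excitation, 590 nm emission) was measured after compound transfer into cell-free MEM supplemented with 10% FBS. Values are equivalencies against Rose Bengal sodium.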

[13] = qHTS assay to test for compound auto fluorescence at 460 nm (blue) in HepG2 cell free culture (AID 720685)
Procedure, shortened: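 Compound (23 nL) or DMSO pinned into cell-free MEM with 10% FBS; blue fluorescence read at 405/460 nm excitation/emission, expressed as auto-fluorescence equivalency to triamterene.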

[14] = qHTS assay to test for compound auto fluorescence at 535 nm (green) in HepG2 cell free culture (AID 720686)
[15] = target: Glucocorticoid receptor (Homo sapiens) (UniProt P04150); test: qHTS assay to identify small molecule agonists of the glucocorticoid receptor (GR) signaling pathway (AID 720691; active = well fitted activation curve with a large enough effect in the signal ratio in the repeat runs, not every such curve was filed as active; the % refers to the signal ratio); conditions: GR-bla HeLa, beta-lactamase reporter ratio, 18 h; activation: at 62.4 µM (top of the series)
Procedure, shortened: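 Agonist mode in a HeLa line carrying a GRE-controlled beta-lactamase reporter. Compounds act for 18 h at 37 C before a 2 h room-temperature FRET substrate step and fluorescence reading.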

[16] = qHTS assay for small molecule disruptors of the mitochondrial membrane potential - cell viability (AID 720634; calls by dose curve;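 note: human HepG2 liver cancer cells; nearly all actives have a fitted effect of over 20% in size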)
Procedure, shortened: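 After overnight attachment at 37 C, HepG2 cells received compound or DMSO vehicle for 1 hr. Viability is then taken from ATP-driven luminescence following a 30 min room-temperature CellTiter-Glo step.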

[17] = qHTS assay to test for compound auto fluorescence at 460 nm (blue) in HepG2 cells (AID 720687)
Procedure, shortened: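 Cells (2,000/well in MEM with 10% FBS) attached overnight at 37 C, then were exposed to compound or DMSO for 1 hr at 37 C, 5% CO2. Fluorescence read at Ex/Em 405/460 nm, expressed as triamterene-equivalent signal.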

[18] = target: Glucocorticoid receptor (Homo sapiens) (UniProt P04150); test: qHTS assay to identify small molecule antagonists of the glucocorticoid receptor (GR) signaling pathway (AID 720692; active = well fitted inhibition curve with a large enough effect in the signal ratio in the repeat runs, not every such curve was filed as active; the % refers to the signal ratio; note: potency is the fitted concentration of half-maximal effect)
Procedure, shortened: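 Cells plated, rested 4 h at 37 C/5% CO2; compounds in DMSO pin-transferred; dexamethasone added to 5 nM final; 18 h at 37 C; B/G FRET substrate added, 2 h room temperature; fluorescence measured.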

[19] = qHTS assay for small molecule disruptors of the mitochondrial membrane potential (AID 720635); note: potency is the fitted concentration of half-maximal effect
Procedure, shortened: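 HepG2 cells (2,000/well) attached overnight at 37C, then took compound for 1 hr at 37C, 5% CO2. Mito-MPS dye was added for 30 min; fluorescence was read at 490/535 nm (monomers) and 540/590 nm (aggregates).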

Glucocorticoid receptor (Homo sapiens), sequence (P04150 whole entry, looked up): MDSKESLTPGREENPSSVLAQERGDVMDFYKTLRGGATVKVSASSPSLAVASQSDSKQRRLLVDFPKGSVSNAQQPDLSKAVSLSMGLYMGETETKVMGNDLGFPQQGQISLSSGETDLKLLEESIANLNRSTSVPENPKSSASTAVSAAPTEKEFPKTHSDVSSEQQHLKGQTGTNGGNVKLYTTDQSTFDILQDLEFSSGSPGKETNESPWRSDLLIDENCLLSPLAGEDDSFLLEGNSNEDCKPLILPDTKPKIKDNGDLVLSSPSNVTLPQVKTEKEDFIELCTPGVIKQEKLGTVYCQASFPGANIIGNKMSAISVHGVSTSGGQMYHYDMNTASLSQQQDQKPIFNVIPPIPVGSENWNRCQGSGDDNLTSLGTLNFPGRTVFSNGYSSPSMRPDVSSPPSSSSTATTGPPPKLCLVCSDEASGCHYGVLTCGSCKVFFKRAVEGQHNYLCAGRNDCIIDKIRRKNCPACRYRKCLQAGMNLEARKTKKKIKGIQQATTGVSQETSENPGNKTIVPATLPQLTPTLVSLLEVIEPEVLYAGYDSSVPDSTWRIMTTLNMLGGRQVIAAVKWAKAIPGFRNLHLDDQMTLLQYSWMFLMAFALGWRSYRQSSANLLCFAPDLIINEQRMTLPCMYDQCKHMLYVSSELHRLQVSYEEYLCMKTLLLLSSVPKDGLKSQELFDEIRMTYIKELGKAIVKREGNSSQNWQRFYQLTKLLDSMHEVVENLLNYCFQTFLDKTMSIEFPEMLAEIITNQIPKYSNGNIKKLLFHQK

Row | Structure (SMILES) | Potency [1] | Potency [2] | Potency [3] | outcome [4] | Potency [5] | Potency [6] | outcome [7] | outcome [8] | Potency [9] | outcome [10] | outcome [11] | outcome [12] | Potency [13] | Potency [14] | Potency [15] | Potency [16] | Potency [17] | Potency [18] | Potency [19]
1 | CCCOC(=O)c1ccc(O)cc1 | inactive | inactive | inactive | inactive | inactive | inactive | inactive | inactive | inactive | inactive | inactive | inactive | inactive | inactive | inactive |  |  |  | 
2 | NC(=O)[C@H]1O[C@@H](O)[C@H](O)[C@@H](O)[C@@H]1O | inactive | inactive | inactive | inactive |  | inactive | inactive | inactive | inactive | inactive | inactive | inactive | inactive | inactive | inactive | inactive | inactive | inactive | 
3 | O=C1OC(O)C(C(Cl)Cl)=C1Cl (configuration not stated) | 14.1 µM (active) | 15.8 µM (active) |  | inactive | inactive | inactive | inactive | inactive | inactive | inactive |  | inactive | inactive | inactive |  |  |  | 25.3 µM (active) | 63 µM (active)
4 | CC(C)Cc1ccc([C@H](C)C(=O)O)cc1 | inactive | inactive | inactive | inactive | inactive | inactive | inactive | inactive | inactive | inactive | inactive | inactive | inactive | inactive | inactive | inactive | inactive | inactive | inactive
5 | C=CC[N+]1([C@H]2C[C@H]3[C@@H]4CC[C@H]5C[C@H](O)[C@@H](N6CCOCC6)C[C@]5(C)[C@H]4CC[C@]3(C)[C@H]2OC(C)=O)CCCC1 | inactive | inactive | inactive | inactive |  | inactive | inactive | inactive | inactive | inactive | inactive | inactive | inactive | inactive | inactive | inactive | inactive |  | inactive
6 | C=C1[C@H](CO)[C@@H](O)C[C@@H]1n1cnc2c(=O)[nH]c(N)nc21 | inactive | inactive | inactive | inactive | inactive | inactive | inactive |  | inactive | inactive | inactive | inactive | inactive | inactive | inactive | inactive | inactive | inactive | inactive
7 | C[S+](C)CCC(N)C(=O)O (configuration not stated) | inactive | inactive | inactive | inactive | inactive | inactive | inactive | inactive | inactive | inactive | inactive | inactive | inactive | inactive | inactive | inactive | inactive | inactive | inactive
8 | C[C@H](Cc1ccc(O)c(O)c1)[C@@H](C)Cc1ccc(O)c(O)c1 | inactive | inactive | inactive | inactive | inactive |  | inactive | inactive | inactive | inactive | inactive | inactive | inactive | inactive | inactive | inactive | inactive |  | 13.3 µM (active)
9 | O=C1CCC(c2ccccc2)(C2CCN(Cc3ccccc3)CC2)C(=O)N1 (configuration not stated) | inactive | inactive | inactive | inactive | inactive | inactive | inactive | inactive | inactive | inactive | inactive | inactive | inactive | inactive | inactive | inactive | inactive |  | inactive
10 | COc1ccc(/C=C/C(=O)O)cc1 | inactive | inactive | inactive | inactive | inactive | inactive | inactive | inactive | inactive | inactive | inactive | inactive | inactive | inactive | inactive | inactive | inactive | inactive | 
11 | CSCCC(N)C(=O)O (configuration not stated) | inactive | inactive | inactive | inactive |  | inactive | inactive |  | inactive | inactive | inactive | inactive | inactive | inactive | inactive | inactive | inactive | inactive | inactive
12 | O=C1OC(=O)c2cc(-c3ccc4c(c3)C(=O)OC4=O)ccc21 | inactive | inactive | inactive | inactive |  | inactive | inactive | inactive | inactive | inactive | inactive | inactive | inactive | inactive | inactive | inactive |  |  | 
13 | NS(=O)(=O)c1cc(Cl)c(Cl)c(S(N)(=O)=O)c1 | inactive | inactive | inactive | inactive | inactive | inactive | inactive | inactive | inactive | inactive | inactive | inactive | inactive | inactive | inactive | inactive | inactive | inactive | inactive
14 | CN[C@H](CC(C)C)C(=O)N[C@H]1C(=O)N[C@@H](CC(N)=O)C(=O)N[C@H]2C(=O)N[C@H]3C(=O)N[C@H](C(=O)N[C@@H](C(=O)O)c4cc(O)cc(O)c4-c4cc3ccc4O)[C@H](O)c3ccc(c(Cl)c3)Oc3cc2cc(c3O[C@@H]2O[C@H](CO)[C@@H](O)[C@H](O)[C@H]2O[C@H]2C[C@](C)(N)C(O)[C@H](C)O2)Oc2ccc(cc2Cl)[C@H]1O (some centres not stated) | inactive | inactive | inactive | inactive | inactive | inactive | inactive | inactive | inactive | inactive | inactive | inactive | inactive | inactive | inactive | inactive | inactive | inactive | inactive
